# Screening results (PubChem BioAssay)
# This is a sample that favours compounds with a hit; in the whole collection about 1.6% have one here.
# KCNQ2 pot: potentiators of rat KCNQ2 potassium channel; CHO-K1 KCNQ2, FluxOR thallium flux fluorescence; stronger effect = higher value; B-score at 10 µM; hit rate 0.54% among 310,000; AID 2239;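 active means fluorescence ratio B-score at least 3 SD of library B-scores, with initial fluorescence B-score within 3 of them, cut at about 5.3 in these data; same plate scores as AID 2156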;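 further: B-score of peak minus minimum over baseline fluorescence ratio after K+ and Tl+ stimulus; positive B-score means potentiation of KCNQ2 with more thallium influx and brighter signal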
# Target sequence (O88943 whole entry, looked up): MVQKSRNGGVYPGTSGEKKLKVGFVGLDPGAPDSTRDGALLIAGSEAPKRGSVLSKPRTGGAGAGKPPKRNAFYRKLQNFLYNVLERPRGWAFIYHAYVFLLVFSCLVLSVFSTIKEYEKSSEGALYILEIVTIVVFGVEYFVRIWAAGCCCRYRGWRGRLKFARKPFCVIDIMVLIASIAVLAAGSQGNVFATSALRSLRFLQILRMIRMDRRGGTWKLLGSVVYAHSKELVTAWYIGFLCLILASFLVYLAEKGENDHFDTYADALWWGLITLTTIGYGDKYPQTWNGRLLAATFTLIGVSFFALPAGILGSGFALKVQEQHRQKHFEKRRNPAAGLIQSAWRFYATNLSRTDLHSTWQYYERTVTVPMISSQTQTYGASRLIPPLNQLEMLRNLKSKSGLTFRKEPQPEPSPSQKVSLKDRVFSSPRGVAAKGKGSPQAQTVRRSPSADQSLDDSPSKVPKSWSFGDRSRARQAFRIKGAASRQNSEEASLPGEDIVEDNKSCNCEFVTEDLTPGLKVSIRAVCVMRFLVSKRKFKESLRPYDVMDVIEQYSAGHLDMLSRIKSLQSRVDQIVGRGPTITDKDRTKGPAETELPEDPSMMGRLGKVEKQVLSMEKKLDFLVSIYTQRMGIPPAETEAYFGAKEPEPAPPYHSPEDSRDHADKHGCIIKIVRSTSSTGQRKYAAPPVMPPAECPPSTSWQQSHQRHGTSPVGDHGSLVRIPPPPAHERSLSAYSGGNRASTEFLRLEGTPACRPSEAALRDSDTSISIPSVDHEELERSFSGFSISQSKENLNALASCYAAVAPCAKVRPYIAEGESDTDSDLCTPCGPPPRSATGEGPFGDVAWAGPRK
# KCNQ2 inh: blocks the rat KCNQ2 potassium channel; O88943; CHO-K1 KCNQ2, FluxOR thallium flux, 20 min; stronger effect = lower value; B-score at 10 µM; hit rate 1.1% among 310,000; AID 2156;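 active means fluorescence ratio B-score at most minus 3 library SDs, with starting brightness B-score within 2 library SDs, cut at about -5.5 in these data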
# Kir21 conf inh: confirmation of mouse Kir2.1 potassium channel inhibitors; shares compounds with KCNQ2 pot; Kir2.1-expressing cells, FluxOR thallium flux fluorescence; stronger effect = lower value; Tl flux remaining, % of negative control (stronger effect = lower value), % at 10 µM; hit rate 41% among 2,300; AID 2032;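 active means Primary-screen hit whose thallium flux fell at least 3 control SD below untreated wells in both duplicates, with normal baseline fluorescence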;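 further: 0% = blank wells without stimulus and 100% = stimulated no-compound controls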
# HEK293 Tl flux: alters thallium flux in parental HEK293 cells, Kir2.1 counter-screen; shares compounds with KCNQ2 pot; FluxOR thallium flux fluorescence; 0% = unstimulated blank wells; FluxOR signal as % of negative control (100 = no effect), % at 10 µM; hit rate 19% among 2,300; AID 2105;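 active means dye signal at least 3 control SD above or below untreated wells in both duplicates, raw fluorescence within 3, either direction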;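 further: percent is based on the flux ratio of peak minus minimum fluorescence over baseline F0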
# CHO-K1 Tl ctr: counter-screen for KCNQ2 potentiators: effect in parental CHO-K1 cells. shares compounds with KCNQ2 pot. FluxOR thallium flux fluorescence; zero = vehicle mean+3SD, 100% = vehicle-minus-blank window. activity increase over 3SD of controls, % at 10 µM. hit rate 43% among 1,200;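 active means signal rise of at least 3 SD above the untreated control mean, in both duplicate wells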;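 further: counter screen of KCNQ2 potentiator hits so any rise reflects channel-independent effects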
# KCNQ1 sel pot: tests whether KCNQ2 potentiators also act on human KCNQ1; hit rate 28% among 1,200; activation over 3SD threshold, % at 10 µM; shares compounds with KCNQ2 pot; CHO KCNQ1 stable, FluxOR thallium flux fluorescence; beyond 3SD, as % of vehicle-control signal;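 active means fluorescence ratio rise of at least 3 SD of vehicle wells above their mean, in both replicate wells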;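 further: 0% = vehicle mean plus 3 SD and 100% = vehicle minus unstimulated blank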
# KCNQ2 pot conf: rat KCNQ2 channel potentiator confirmation. shares compounds with KCNQ2 pot. potentiation, less the hit threshold, % at 10 µM. AID 2287. CHO-KCNQ2 cells, FluxOR thallium flux fluorescence. hit rate 68% among 1,200;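 active means fluorescence ratio rising 3 SD or more over the vehicle control mean in both replicates, plus primary screen hit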;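 further: peak minus minimum thallium fluorescence divided by baseline after K/Tl stimulus; 0% = vehicle mean plus 3 SD and 100% = vehicle minus unstimulated blank difference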
# Kir2-1 sel: mouse Kir2.1 off-target activity of KCNQ2 potentiators; shares compounds with KCNQ2 pot; HEK293 Kir2.1, FluxOR thallium flux fluorescence; activity over 3SD threshold, % at 10 µM; hit rate 2% among 1,200; AID 2345;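 active means fluorescence ratio rise of at least 3 SD above the vehicle-control mean, seen in both replicates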;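 further: 0% = vehicle mean plus 3 SD and 100% = vehicle minus no-stimulus blank window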
# KCNQ2 W236L pot: KCNQ2 potentiators acting on retigabine-insensitive rat KCNQ2 W236L mutant; shares compounds with KCNQ2 pot; CHO KCNQ2-W236L, automated patch clamp current; current increase over 3SD of negative controls (%), stronger effect = higher value, % at 25 µM; hit rate 10% among 940;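 active means current increase at least 3 SD of the untreated controls above them in both duplicate recordings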
# * hit, by the source's call; i = inactive; . = not tested or not shown.
SMILES,KCNQ2 pot,KCNQ2 inh,Kir21 conf inh,HEK293 Tl flux,others
COc1cccc(/C(=N/O)C2CC2c2ccc(Cl)cc2)c1 (configuration not stated),6.7*,i,i,i,CHO-K1 Tl ctr=33*;KCNQ1 sel pot=-4;KCNQ2 pot conf=8.1*;Kir2-1 sel=-33;KCNQ2 W236L pot=i
S=c1nc(Cc2ccc(Cl)cc2)[nH]c2ccccc12,11*,i,i,158%*,CHO-K1 Tl ctr=-8;KCNQ1 sel pot=-8;KCNQ2 pot conf=6.1*;Kir2-1 sel=-41;KCNQ2 W236L pot=i
Cc1occc1C(=O)NNC(=S)NC(=O)COc1ccc(Cl)cc1Cl,9.5*,i,i,149%*,CHO-K1 Tl ctr=-18;KCNQ1 sel pot=93*;KCNQ2 pot conf=6.5*;Kir2-1 sel=-25;KCNQ2 W236L pot=i
COc1ccc(OC)c(NC(=O)CN(c2ccc(C)cc2)S(=O)(=O)c2c(C)n[nH]c2C)c1,1.4,i,.,.,
O=C(Nc1ccccc1)c1sc(Cl)nc1-c1ccccc1,.,i,.,.,
CCCCCCCC/C=C\CCCCCCCC(=O)O,6.8*,i,i,i,CHO-K1 Tl ctr=-10;KCNQ1 sel pot=33*;KCNQ2 pot conf=-13;Kir2-1 sel=-31
O=C(OCC(=O)N1CCC(Cc2ccccc2)CC1)c1ccccc1,0.04,i,.,.,
Clc1cccc(NCc2nnc(SCc3ccccc3)o2)c1,22*,i,i,i,CHO-K1 Tl ctr=46*;KCNQ1 sel pot=-20;KCNQ2 pot conf=-19;Kir2-1 sel=-47
Brc1ccc(CSc2nccn2-c2ccccc2)cc1,.,i,.,.,
CCOC(=O)c1c(NC(=O)COC(=O)/C=C/c2ccco2)sc2c1CC(C)(C)NC2(C)C,0.02,i,.,.,
CCCCCCCn1c(NC(=O)CC)nc2ccccc21,10*,i,i,i,CHO-K1 Tl ctr=-21;KCNQ1 sel pot=-5;KCNQ2 pot conf=61*;Kir2-1 sel=-45;KCNQ2 W236L pot=i
O=C(Nc1cccnc1)c1ccccc1Oc1ccccc1,.,i,.,.,
CC(=O)c1ccc(NC(=O)COC(=O)c2ccccc2Sc2ccccc2C#N)cc1,0.6,i,.,.,
CC1CN(c2ccc([N+](=O)[O-])c(NCCOc3ccc(Cl)cc3)c2)CC(C)N1 (configuration not stated),-7,-7*,67%*,i,
O=C(O)c1cccc(Nc2ncnc3sccc23)c1,.,i,.,.,
CCCC(=O)OCC(=O)Nc1ccc([N+](=O)[O-])cc1C#N,0.24,i,.,.,
Cc1ccc(S(=O)(=O)NCCSCc2ccccc2)cc1,.,i,64%*,i,
CN(C)CC/C=C1\c2ccccc2Sc2cc(F)c(Cl)cc21,.,i,.,.,
COc1ccc(C(=O)NNC(=O)OC(C)(C)C)cc1,.,i,.,.,
COc1ccc(C(=O)CSc2nnc(-c3ccc(C)cc3)o2)cc1,.,i,.,.,
COc1ccc(C(C)n2c(C)c3c(C)nnc(C)c3c2C)cc1 (configuration not stated),.,i,.,.,
O=C(NCc1cccnc1)/C(=C/c1ccccc1)NC(=O)c1ccccc1,0.2,i,.,.,
O=c1[nH]c(-c2ccccc2)c(-c2ccccc2)nc1[N+](=O)[O-],.,i,.,.,
CCCC(=Nc1ccccc1OC)C1=C(O)CC(c2ccccc2)CC1=O (configuration not stated),.,i,.,.,
Cn1c(SCCN2CCOCC2)nc2sc3c(c2c1=O)CCCC3,1.9,i,.,.,
SMILES,KCNQ2 pot,KCNQ2 inh,Kir21 conf inh,HEK293 Tl flux,others
COc1ccccc1C(CNC(=O)COc1ccccc1C)N1CCCC1 (configuration not stated),0.08,i,.,.,
CC1(C)Cc2nc3sc4c(N5CCCC5)nnnc4c3cc2CO1,1.4,i,.,.,
Cc1nn(-c2ccccc2)c(C)c1NC(=O)Cc1cccs1,0.01,i,.,.,
COc1ccc(-c2[nH]ncc2CNC(C)c2ccccc2Cl)cc1F (configuration not stated),3,i,60%*,i,
COc1ccc(OC)c(NC(=O)NC2CCCCCCC2)c1,12*,i,i,i,CHO-K1 Tl ctr=-15;KCNQ1 sel pot=-28;KCNQ2 pot conf=3.5*;Kir2-1 sel=-42;KCNQ2 W236L pot=i
Cn1nc(C(F)(F)F)c(/C=N/OC(=O)c2ccccc2)c1SCc1ccc(Cl)cc1,.,i,.,.,
O=C(NCC(=O)N(Cc1cccs1)C(C(=O)NC1CCCCC1)c1cccnc1)c1ccco1 (configuration not stated),1.6,i,.,.,
CCn1c(SC(C)C(=O)O)nc2sc3c(c2c1=O)CCC3 (configuration not stated),8.7*,i,i,205%*,CHO-K1 Tl ctr=5.3*;KCNQ1 sel pot=-18;KCNQ2 pot conf=0.7*;Kir2-1 sel=-34;KCNQ2 W236L pot=i
COc1ccc(C(OCC(O)CNC(C)c2ccccc2)c2ccc(OC)cc2)cc1 (configuration not stated),.,i,.,.,
Cc1ccc(C2C(C#N)=C(N)OC3=C2C(=O)CCC3)s1 (configuration not stated),6.5*,i,i,i,CHO-K1 Tl ctr=-4;KCNQ1 sel pot=3.7*;KCNQ2 pot conf=1.5*;Kir2-1 sel=-49;KCNQ2 W236L pot=i
Oc1ccc(C2=NN(c3ccccc3)C(c3ccc(F)cc3)C2)cc1 (configuration not stated),12*,i,i,i,CHO-K1 Tl ctr=3.9*;KCNQ1 sel pot=-14;KCNQ2 pot conf=-16;Kir2-1 sel=-25
Cn1c(-c2ccccc2)cc2ccccc21,.,i,.,.,
COc1ccc2nc(NC(=S)NC(=O)c3ccco3)sc2c1,13*,i,i,i,CHO-K1 Tl ctr=3.0*;KCNQ1 sel pot=2.4*;KCNQ2 pot conf=6.4*;Kir2-1 sel=-28;KCNQ2 W236L pot=i
Cc1ccc(S(=O)(=O)N2CCOCC2)cc1C(=O)N1CCCC1,.,i,.,.,
S=c1nc(Cc2ccccc2)[nH]c2ccccc12,11*,i,i,323%*,CHO-K1 Tl ctr=45*;KCNQ1 sel pot=-13;KCNQ2 pot conf=40*;Kir2-1 sel=-30;KCNQ2 W236L pot=i
CCc1nc(SCC(=O)c2ccc(Cl)s2)c2oc3ccccc3c2n1,10*,i,i,i,CHO-K1 Tl ctr=-11;KCNQ1 sel pot=54*;KCNQ2 pot conf=-17;Kir2-1 sel=-37
CC(C)(C(=O)c1ccccc1)/[N+]([O-])=C/c1ccccc1F,0.08,i,.,.,
COc1cc(CNCCc2ccccc2)cc(Br)c1OCC(=O)Nc1ccccc1C,-7.1,-7.1*,55%*,i,
CCSC1=C(C#N)C(c2ccc(C)o2)CC(=O)N1 (configuration not stated),.,i,.,.,
CCOc1ccc(OCCC(=O)N(CC)CC(=O)Nc2ccccc2C(F)(F)F)cc1,.,i,.,.,
COc1cc2c(cc1NC(=O)CSc1nnc(Cc3cccs3)n1Cc1ccco1)oc1ccccc12,.,i,.,.,
NC(=O)C1CCN(Cc2cccc(OCc3ccccc3)c2)CC1,0.01,i,.,.,
CCN(CC)CC#CCC(C)(c1ccccc1)c1ccccc1,.,i,i,i,
O=C(CN(C(=O)CCC(=O)Nc1nccs1)c1ccc2c(c1)OCO2)NCC1CCCO1 (configuration not stated),0.97,i,.,.,
CCCCn1c(-c2csc(CC)c2)n[nH]c1=S,1.9,i,.,.,
